Type in all cases: functional
Assay [1] deals with Solute carrier family 2, facilitated glucose transporter member 1 (Homo sapiens) (UniProt P11166). Kind of assay: ST_JUDE_LEISH: Cytotoxicity at 2uM final concentration against transgenic Leishmania Mexicana promastigotes LmGLUT1 that are glucose transport deficient and complemented with the human glucose transporter GLUT1. Activity is measured by DNA content using SYBR green in vitro.

Assay [2] concerns the target Hexose transporter 1 (Plasmodium falciparum) (UniProt O97467). The assay is described as follows: ST_JUDE_LEISH: Cytotoxicity at 2uM final concentration against transgenic Leishmania Mexicana promastigotes LmPfHT that are glucose transport deficient and complemented with the Plasmodium falciparum hexose transporter. Activity is measured by DNA content using SYBR green in vitro.

Assay [3] has as its target Glucose transporter (Leishmania mexicana) (UniProt O61059). Kind of assay: ST_JUDE_LEISH: Cytotoxicity at 2uM final concentration against transgenic Leishmania Mexicana promastigotes LmGT2 that are glucose transport deficient and complemented with the L. Mexicana glucose transporter 2. Activity is measured by DNA content using SYBR green in vitro.

SMILES strings stand for the structures.

Chain of Solute carrier family 2, facilitated glucose transporter member 1 (Homo sapiens) (P11166 whole entry): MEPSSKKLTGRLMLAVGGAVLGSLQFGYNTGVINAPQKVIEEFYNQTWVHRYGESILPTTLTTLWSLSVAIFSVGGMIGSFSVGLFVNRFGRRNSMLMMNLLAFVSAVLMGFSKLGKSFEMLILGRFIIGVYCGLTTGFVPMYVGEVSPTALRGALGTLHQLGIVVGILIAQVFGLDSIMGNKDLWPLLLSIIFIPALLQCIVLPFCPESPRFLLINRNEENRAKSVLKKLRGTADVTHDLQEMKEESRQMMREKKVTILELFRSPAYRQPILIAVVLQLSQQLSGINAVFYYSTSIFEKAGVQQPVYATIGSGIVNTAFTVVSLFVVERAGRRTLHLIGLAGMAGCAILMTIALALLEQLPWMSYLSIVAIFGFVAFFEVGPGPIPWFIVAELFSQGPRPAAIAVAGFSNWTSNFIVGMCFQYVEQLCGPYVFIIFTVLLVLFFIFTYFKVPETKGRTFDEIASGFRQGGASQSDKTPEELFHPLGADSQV

Regarding `CC(C)Oc1cc2c(cc1NS(=O)(=O)c1ccc(-c3ccc(Cl)cc3)cc1)CCN(C)CC2`, the inhibition amounted to 2.55% in assay [1], 7.31% in assay [2] and 4.31% in assay [3].

On to `Nc1nc(N)c2c(ccc3[nH]ccc32)n1`, for which the values for the inhibition in assay [1], in assay [2] and in assay [3] were 0.22%, 2.46% and 2.25%, respectively.

As for `Nc1cccc(CNCc2cccc(-c3cccc(-c4nc5cc(F)ccc5[nH]4)c3)c2)c1`, the inhibition in assay [1] is 0.35%; in assay [2], 0.35%; in assay [3], -0.66%.

As for `c1ccc(CN2CCC(NCc3ccccc3-c3cccc(CNCc4ccc5c(c4)OCO5)c3)CC2)cc1`, the values for the inhibition in assay [1], in assay [2] and in assay [3] were -2.53%, -0.36% and 0.7%, respectively.

With `CN1CCCC(CN2CCN(Cc3ccc(-c4ccc(-c5nc6cc(F)ccc6[nH]5)cc4)cc3)CC2)C1` (stereo not drawn), the inhibition in assay [1] amounted to 2.18%; in assay [2], 4.45%; in assay [3], 2.38%.

With `Oc1ccc(CCNc2nc(NCCCOc3cc(CN4CCCCC4)ccc3F)nc(N3CCNCC3)n2)cc1`, the inhibition worked out at 1.98% in assay [1], 4.72% in assay [2] and 5.14% in assay [3].

Turning to `Cc1nc(C)c(-c2ccc(Oc3cccc(OC(F)(F)F)c3)cc2)c(O)c1Cl`, the inhibition in assay [1] was found to be 2.22%; in assay [2], 2.75%; in assay [3], 2.84%.

Turning to `O=C(NC1CCN(CCN2CCC(c3cn(CCO)c4ccccc34)CC2)CC1)c1ccc(-c2ccc(C(F)(F)F)cc2)cc1`, the inhibition was -1.51% in assay [1], 3.18% in assay [2] and 0.94% in assay [3].

Regarding `O=C(/C=C/c1ccc(Cl)c(Cl)c1)NCCCCCN1CCC(NC(=O)c2ccc([N+](=O)[O-])cc2)CC1`, the results for the inhibition in assay [1], in assay [2] and in assay [3] were 12.2%, 9.99% and 9.31%, respectively.

For `Cc1[nH]c(C)c(-c2ccc(-c3ccccc3C(F)(F)F)nc2)c(=O)c1Br`, the inhibition is 2.64% in assay [1], 3.67% in assay [2] and 0.55% in assay [3].

As to `O=C(Nc1ccc(S(=O)(=O)N2CCOCC2)cc1)c1cc(-c2cc(Cl)ccc2O)n[nH]1`, the inhibition amounted to 0.98% in assay [1], 0.88% in assay [2] and 0.85% in assay [3].

Regarding `COc1ccc(C=NN=c2cc(C)[nH]c3ccccc23)cc1OC`, the results for the inhibition in assay [1], in assay [2] and in assay [3] were 7.8%, 9.53% and 2.8%, respectively.

`COCC(C)n1c(SCC(=O)Nc2cc(C(F)(F)F)ccc2Cl)nc2ccccc2c1=O` (stereo not drawn): the inhibition is 6.25% in assay [1], 4.88% in assay [2] and 2.72% in assay [3].

`Cc1cccc2nc(-c3ccc(-c4cccc(CNCCc5ccncc5)c4)s3)[nH]c12`: the values for the inhibition in assay [1], in assay [2] and in assay [3] were 3.13%, 1.49% and 2.73%, respectively.

Take `Fc1ccc(C=NNc2nc3ccccc3[nH]2)cc1`: the inhibition in assay [1] is 16.4%; in assay [2], 13.1%; in assay [3], 12.1%.

`CCNc1cc(C(=O)N[C@@H](Cc2ccccc2)[C@H](O)CNCc2ccc3c(c2)OCCO3)cc(N2CCCCS2(=O)=O)c1`: the inhibition in assay [1] was 0.98%; in assay [2], 1.25%; in assay [3], 1.57%.

In the case of `CCc1cc(I)c2c(c1)C(NCCCNc1cc(=O)c3ccccc3[nH]1)CCN2` (stereo not drawn), the inhibition in assay [1] was found to be 2.28%; in assay [2], 4.39%; in assay [3] it was 1.86%.

As for `Cc1nnsc1C(=O)Nc1cccc(-c2ccc(-c3nc4cc(F)ccc4[nH]3)cc2)c1`, the inhibition turned out to be 3.93% in assay [1], 3.3% in assay [2] and 4.66% in assay [3].

As for `O=C(Nc1cccc(-c2ccc(CN3CCC(O)CC3)cc2)c1)c1ccc(Cl)cc1`, the results for the inhibition in assay [1], in assay [2] and in assay [3] were 2.51%, 3.64% and 1.52%, respectively.

`COc1cc(C)nc2ccc(NC(=O)COCC(=O)Nc3ccc4nc(C)cc(OC)c4c3)cc12`: the inhibition in assay [1] was 4.3%; in assay [2], 3.83%; in assay [3], 3.64%.

Consider `Nc1ncc(-c2ccc3ncccc3c2)c(N)n1`, for which the inhibition in assay [1] is 0.18%; in assay [2] it was 0.97%; in assay [3], 1.18%.

Consider `O=C(Nc1ccccc1)c1ccc(-c2cc3ccncc3cc2OC2CCNCC2)s1`, for which the inhibition is -3.12% in assay [1], 3.86% in assay [2] and -3.49% in assay [3].

For the compound `CCC(Cc1cnc2nc(N)nc(N)c2n1)c1ccc(C(=O)N[C@@H](CCC(=O)O)C(=O)O)cc1` (stereo partly drawn), the inhibition in assay [1] is 11.9%; in assay [2], 22.1%; in assay [3], 3.38%.

On to `Cc1ccc(NC(=O)c2ccc(CN3CCCN(CC4CCCCC4)CC3)cc2)cc1`, for which the inhibition in assay [1] stood at 7.01%; in assay [2] it was 8.37%; in assay [3], 9.64%.

For the compound `CC[C@H]1CN(CCCC(=O)c2ccccc2)CC[C@H]1CCCc1ccnc2ccc(OC(=O)c3ccccc3)cc12`, the results for the inhibition in assay [1], in assay [2] and in assay [3] were 4.64%, 5.86% and 2.72%, respectively.

With `COc1ccc2c(c1)C(C)(CCCN(C)C)C(=O)N2C` (stereo not drawn), the inhibition in assay [1] was 1.02%; in assay [2], 1.36%; in assay [3], 2.15%.

In the case of `CCn1c(-c2nonc2N)nc2c(-c3cc4ccccc4s3)ncc(C(=O)N3CCC(N)C3)c21` (stereo not drawn), the values for the inhibition in assay [1], in assay [2] and in assay [3] were 82.2%, 98.3% and 10.9%, respectively.

As to `CC1(C)NC(N)=NC(=N)N1OCCCCOc1ccc(Cl)cc1C1CCCCC1`, the inhibition in assay [1] was found to be 18%; in assay [2] it was 26.4%; in assay [3], 11.5%.

Take `O=S(=O)(Nc1ccc2nccc(N3CCNCC3)c2c1)c1ccc(-c2ccccc2)cc1`: the figures for the inhibition in assay [1], in assay [2] and in assay [3] were 0.86%, 1.12% and 0.59%, respectively.

As to `Cc1cc(N2CCCC2)nc(Nc2ccc(NC(=O)c3ccccc3)cc2)n1`, the inhibition came to 1.14% in assay [1], 6.69% in assay [2] and 3.09% in assay [3].

Take `COc1cc(F)c2ncc(Cl)c([C@@H](O)CN3CCC(NCc4cc5c(cn4)OCCO5)CC3)c2c1`: the inhibition was determined as 9.42% in assay [1], 8.83% in assay [2] and 5.13% in assay [3].

For the compound `C=C[C@H]1CN(CCCCCCC)CC[C@H]1CC(O)Cc1ccnc2cc(O)c(OC)cc12` (stereo partly drawn), the inhibition is -1.66% in assay [1], -0.12% in assay [2] and 0.32% in assay [3].

On to `c1cncc(NCc2ccc(-c3cc4ccncc4cc3OC3CCNCC3)s2)c1`, for which the inhibition turned out to be 4.74% in assay [1], 5.2% in assay [2] and 4.54% in assay [3].

For `COc1cc(NC(=O)c2cc([N+](=O)[O-])ccc2NC(=O)CNC2CCCCC2C)cc(OC)c1` (stereo not drawn), the figures for the inhibition in assay [1], in assay [2] and in assay [3] were 7.57%, 2.04% and 1.96%, respectively.

In the case of `COc1ccc(-c2nc(NC(=O)CSc3ccc([N+](=O)[O-])cc3)sc2C)cc1`, the inhibition is 0.33% in assay [1], -0.37% in assay [2] and -1.33% in assay [3].

As for `O=C(Nc1ccccc1)N(Cc1ccc(-c2ccc(CNC3CCCC3)cc2)cc1)C1CCN(Cc2ccccc2)CC1`, the figures for the inhibition in assay [1], in assay [2] and in assay [3] were 4.17%, 3.43% and 2.32%, respectively.

The values are drawn from ChEMBL document CHEMBL3433997, “St. Jude Leishmania screening dataset” (2016).
